KCNH2 WT inh = KCNH2 (human, wildtype) channel inhibition | Q12809 | U2OS, BacMam KCNH2, thallium flux FluxOr; stronger effect = lower value | activity change, % at 1.84 µM | actives 0.37% (n = 340,000) | AID 720551;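 active means maximum activity change below -70%; inconclusive means maximum activity change between -70% and -50%; inactive means maximum activity change above -50%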; further: on the % scale 0 is the no-effect control and ±100 the full control effect
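U2OS cells transduced with wild-type KCNH2 virus are loaded with FluxOr dye for 45 min, and thallium flux is measured in kinetic reads before and after stimulation buffer. Rate constants are normalized to DMSO controls.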
ClpP mod = qHTS Assay for Activators of ClpP; Potency, µM (titrated, usually from 57.5 µM), inactives show at the highest dose activity change, negative = active; ATP-dependent Clp protease proteolytic subunit (Bacillus subtilis (strain 168)), P80244; AID 651965, 2013; actives 1.9% (n = 340,000); purified B. subtilis ClpP, FRET peptide cleavage, 20 min; active means well fitted falling curve with a large enough effect; inconclusive means small, poorly fitted or top-dose-only effect; inactive means no such curve, though single readings can be large or run the other way; further: potency means the concentration at half of the fitted maximal effect; the source files actives as falling curves though it sought activators and does not explain the sign; nearly all actives have a fitted effect of over 65% in size
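Buffer: 100 mM Tris/HCl pH8, 100 mM KCl, 0.05% low protease BSA, 2.5% glycerol, 0.01% Tween-20. ClpP 10 microg/mL final; 20 min RT; delta FRET normalized to ADEP and DMSO controls.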
12-LOX inh = blocks human arachidonate 12S-lipoxygenase. P18054. Potency, µM (highest dose often 108 µM), inactives show top-dose activity change, negative = inhibition, hits mostly inhibitors. actives 1.1% (n = 580,000). purified 12hLO, xylenol orange hydroperoxide absorbance. AID 1671190; active means well fitted inhibition curve with a large enough effect; inconclusive means small, poorly fitted or top-dose-only effect, or another doubt; inactive means no such curve, though single readings can be large or run the other way; further: potency means the concentration at half of the fitted maximal effect; on the % scale 0 is the no-effect control and ±100 the full control effect
Target sequence (P18054 whole entry, looked up): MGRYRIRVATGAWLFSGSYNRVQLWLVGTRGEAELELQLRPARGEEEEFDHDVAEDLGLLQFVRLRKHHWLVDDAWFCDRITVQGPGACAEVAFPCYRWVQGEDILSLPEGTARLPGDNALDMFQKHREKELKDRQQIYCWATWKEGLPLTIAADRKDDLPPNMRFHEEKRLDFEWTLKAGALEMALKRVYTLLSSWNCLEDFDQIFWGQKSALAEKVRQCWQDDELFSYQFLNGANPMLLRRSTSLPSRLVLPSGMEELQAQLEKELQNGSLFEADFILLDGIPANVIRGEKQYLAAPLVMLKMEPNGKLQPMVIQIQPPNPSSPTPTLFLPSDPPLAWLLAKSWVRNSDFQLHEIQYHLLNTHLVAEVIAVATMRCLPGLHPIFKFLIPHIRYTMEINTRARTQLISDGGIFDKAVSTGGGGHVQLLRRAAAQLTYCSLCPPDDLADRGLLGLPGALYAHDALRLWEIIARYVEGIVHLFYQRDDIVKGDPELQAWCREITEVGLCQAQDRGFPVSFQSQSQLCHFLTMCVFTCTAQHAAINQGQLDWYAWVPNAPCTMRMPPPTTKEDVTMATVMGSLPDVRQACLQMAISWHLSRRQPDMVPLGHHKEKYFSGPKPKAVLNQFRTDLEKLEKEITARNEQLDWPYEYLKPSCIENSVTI
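Purified human 12hLO (150 nM final) in 25 mM Hepes, 0.01% Triton X-100, pH 7.0 was preincubated 15 min at room temperature with compound. Then 40 uM arachidonic acid was added, 30 min. Hydroperoxide was read by Fe-XO absorbance ratio 573/405 nm.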
LDHA inh = LDHA (human) enzyme inhibition; purified LDHA, NADH/diaphorase-resazurin fluorescence; stronger effect = lower value; activity change, % (values are at about 110 or 230 µM); actives 0.15% (n = 480,000); P00338; AID 1347041; in the data active means activity change below about -30%; inconclusive means mostly about -25% to -30%;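 further: plate controls were DMSO wells for no effect and wells without enzyme for full effect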
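LDH5 2 nM; NADH 0.06 mM, pyruvate 0.2 mM; 200 mM Tris pH 7.4, EDTA, Tween-20; 5 min RT. Detection: diaphorase 0.133 mg/mL + resazurin 37 µM, fluorescence ex540/em590 at 0 and 20 min; normalized to enzyme-free and DMSO wells.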
KCNH2 3.1 block = KCNH2 3.1 (human) potassium channel inhibition | U2OS KCNH2 3.1, thallium flux FluxOr; stronger effect = lower value | activity change, % (tested at about 1.8 µM) | actives 0.95% (n = 340,000) | AID 720553;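 active means maximum activity change below -70%; inconclusive means maximum activity change from -70% to -50%; inactive means maximum activity change above -50%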;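 further: thallium influx rate constant from kinetic fluorescence after stimulation buffer; on the % scale 0 is the no-effect control and ±100 the full control effect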
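Virally transduced U2OS (3.1 isoform, 4 h infection in dark at RT) → overnight 37 C → FluxOr + Red40 in HBSS/HEPES, 45 min → stimulation buffer, 2 min kinetic read → rate constant vs DMSO controls.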
Chronic BCR inh = chronic active BCR signaling inhibition; ABC-DLBCL IkBa-CBG/CBR reporter, luminescence ratio, 4 h; Potency, µM (top dose mostly 46.1 µM), for the others: at the highest dose activity change, negative = inhibition, actives largely listed as inhibitors; actives 0.05% (n = 340,000); AID 493014; active means well fitted inhibition curve with a large enough effect in the signal ratio, with a control signal flat, not every such curve was filed as active; inconclusive means small, poorly fitted or top-dose-only effect, or effect the other way, or a change in a side signal; the % refers to the signal ratio;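 further: potency means the concentration at half of the fitted maximal effect; plate controls were basal doxycycline-induced cells for no effect and cells given 10 µM MG132 for full effect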
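TMD8 human ABC-DLBCL cells with doxycycline-inducible IκBα–green luciferase fusion and unfused red luciferase, in 0.5% FBS medium; compounds up to 46 uM, 4 h at 37C. Green/red luminescence ratio, filter-overlap corrected, fitted to concentration-response curves.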
Numbers without * were called inactive; i = inactive; ? = inconclusive; · = no result shown; ! = a repeat was not active; [ ] = dose if it differs, or a comment. A selection: hits, their analogues and other compounds. The true share with any hit is near 3%.

SMILES	KCNH2 WT inh	ClpP mod	12-LOX inh	LDHA inh	KCNH2 3.1 block	Chronic BCR inh
CC12CCC(O)CC1CCC1[C@@H]2CCC2(C)C(C3=CC(=O)OC3)C(O)CC12O (stereo not given in full)	·	·	-7.2%	0.4	·	·
O=c1[nH]c(=S)n(CCC2=CCCCC2)c(O)c1/C=N/Nc1ccccc1	0.8	0.0%	35.5µM*	1.6	6.3	2.5%
COc1ccc(CNCCc2c[nH]c3ccccc23)cc1	·	·	0.631µM*	-9.4	·	·
O=C(CI)c1ccc(Cl)cc1	·	0.1%	·	-4.1	·	·
COc1ccc2[nH]c(C)c(CCNCc3ccc(F)cc3F)c2c1	·	·	1µM*	14.8	·	·
Cc1c(CC(=O)N2CCN(C(c3ccccc3)c3ccccc3)CC2)c(=O)oc2cc(O)ccc12	·	·	6.2%	15.8	·	·
CC1=C(C(=O)OC(C)(C)C)C2(C(=O)Nc3ccccc32)C(C(=O)OC(C)C)=C(N)O1 (stereo not given)	·	·	?	-12.8	·	·
O=c1c(-c2ccccc2)c(O)c2ccccc2n1-c1ccccc1	-17.9	?	3.0%	0.3	-71.6*	?
COc1ccccc1C=C1C(=O)NC(=S)NC1=O	5.1	-2.9%	?	-56.7*	7.8	·
O=C(COc1ccccc1)Nc1ccc(Cl)cc1C(=O)c1ccccc1	-3.1	?	3.5%	1.5	-6.3	-0.4%
C=C(Cl)CN1CCC(N2CCCCC2)CC1	·	·	2.6%	1.4	·	·
O=C1NC(=O)C(=Cc2ccc3ccccc3c2)C(=O)N1	0.2	4.2%	?	-2.1	3.0	-6.7%
COc1cccc(CNCCc2cccc(F)c2)c1	·	·	?	-6.1	·	·
CC12CCC3c4ccc(OC(=O)N(CCCl)CCCl)cc4CCC3C1CCC2O (stereo not given)	34.0	1.9%	?	-2.3	-89.4*	·
CC(Oc1ccccc1)C(=O)NN (stereo not given)	·	·	41.9%	-1.2	·	·
O=C1NC(=O)[C@]2(Cc3ccccc3N3CCN(c4ccccc4)CC32)C(=O)N1Cc1ccccc1 (stereo not given in full)	-9.4	-0.8%	15.8µM*	2.4	13.3	?
Cc1c(OCC(F)(F)F)ccnc1CS(=O)c1nc2ccccc2[nH]1 (stereo not given)	-2.9	-15.0%	12.2µM*!	-14.0	6.8	?
O=C(CNC(=O)OCc1ccccc1)NCC(=O)Nc1ccc(Br)cc1C(=O)c1ccccc1	-1.1	25.1µM*	-6.7%	-11.8	-1.6	0.9%
COc1nc2ccccc2c(=O)n1-c1ccc(Cl)cc1	2.9	-1.6%	-14.2%	0.0	-3.6	?
O=C(O)c1ccccc1Sc1c([N+](=O)[O-])cc(C(F)(F)F)cc1[N+](=O)[O-]	0.7	·	-0.1%	2.0	14.6	?
O=C(CNC12CC3CC(CC(C3)C1)C2)c1ccc(Cl)cc1	·	·	0.0%	-80.8*	·	·
CCOC(=O)c1sc(NC(=O)CN2CCN(c3ccc(OC)cc3)CC2)nc1C	-6.7	·	-2.2%	1.2	14.8	?
O=C(O)CC[n+]1ccc(-c2cc[n+](CCC(=O)O)cc2)cc1	·	·	14.1µM*	10.3	·	·
Cc1ccc2[nH]c(C)c(CCN)c2c1	·	·	?	15.7	·	·
COC[C@H]1C[C@@H](NCc2cn(C)c3ccccc23)[C@H](O)[C@@H]1O	·	·	-7.5%[176 µM]	·	·	·
SMILES	KCNH2 WT inh	ClpP mod	12-LOX inh	LDHA inh	KCNH2 3.1 block	Chronic BCR inh
Cc1[nH]c2ccc(OC(F)(F)F)cc2c1CCNCc1cccc([N+](=O)[O-])c1	-4.9	·	?	-1.2	-32.7	?
CCn1c(O)c(/C=N/NC(=O)c2ccccc2)c(=O)[nH]c1=S	1.3	-2.8%	0.0%	1.2	-3.5	?
CN1C(=O)C(=Cc2ccccc2OCc2ccc(C(=O)O)cc2)C(=O)N(C)C1=O	6.3	·	-16.6%	-34.7*	-7.3	-1.6%
N#C/C(=C\C1CC=CCC1)c1nc2ccccc2[nH]1 (stereo not given)	-5.3	31.6µM*	?	16.1	-6.9	?
NC(N)=Nc1ccc2[nH]c3c(c2c1)C[C@@]1(O)[C@H]2Cc4ccc(O)c5c4[C@@]1(CCN2CC1CC1)[C@H]3O5	2.7	-0.9%	·	-13.1	-9.6	23.1µM*
COc1ccccc1N1CCN(Cc2ccccc2Cl)CC1	0.7	0.6%	-14.8%	-20.3	5.4	?
Cc1cc(OCC(=O)NCC(O)c2ccccc2)c2c3c(c(=O)oc2c1)CCCC3 (stereo not given)	-4.6	4.0%	26.9%	-0.9	-1.1	0.0%
CN1C(=O)C(=Cc2ccccc2OCCOc2ccc([N+](=O)[O-])cc2)C(=O)N(C)C1=O	i	·	?	-19.3	7.7	-12.8%
O=c1[nH]c(=S)n(CCC2=CCCCC2)c(O)c1C=NC1CCN(Cc2ccccc2)CC1	-27.1	-3.0%	14.3%	-12.5	?	?
C=C[C@H]1CN2CC[C@H]1C[C@@H]2CNCc1ccc(-c2ccccc2)cc1	·	·	-15.3%[176 µM]	·	·	·
O=C(c1cc(F)ccc1F)C1CCCN(CCCc2ccccc2)C1 (stereo not given)	4.3	·	-8.1%	-2.0	-101.2*	4.6%
O=C(c1cc2c(s1)-c1ccccc1OC2)N1CCC2(CC1)OCCO2	-28.1	28.2µM*	1.7%	-7.5	-2.7	0.7%
O=C(O)c1cc[c]([Hg][Cl])cc1	4.8	0.3%	·	-61.4*	3.3	?
COc1cc2[nH]c(=O)n(-c3cccc(Cl)c3)c(=O)c2cc1OC	8.6	28.2µM*	10.1%	-3.1	-11.7	?
CCOc1ccc(CNCCc2c[nH]c3ccccc23)cc1	·	·	?	0.4	·	·
O=C1NC(=O)N(Cc2ccco2)C(=O)/C1=C\c1cccn1CCOc1ccc(Cl)cc1	-10.6	1.8%	39.8µM*	-2.7	-22.1	?
COc1ccc(C(CC(=O)N2CCC3(CC2)OCCO3)NS(=O)(=O)c2ccc(F)cc2)cc1 (stereo not given)	0.1	22.4µM*	11.5%	-3.6	0.0	0.3%
COc1ccc(CN(CCc2c[nH]c3ccccc23)Cc2ccc(OC)cc2)cc1	-42.6	1.3%	?	-0.1	-106.2*	·
CCC(CC)NC1CC1	·	·	?	4.8	·	·
Cc1ccc(C(=O)Nc2cccc3cnccc23)cc1S(=O)(=O)N1CCCCC1	·	·	-56.5%	69.6	·	·
COc1ccc(C2=NCC(=O)N(CC(=O)Nc3ccc(F)cc3F)c3sc4c(c32)CCC4)cc1	·	·	-13.6%	3.0	·	·
CC(C)COc1ccc(Cc2c(O)[nH]c(=S)[nH]c2=O)cc1	3.9	-1.3%	8.91µM*	-5.0	-8.2	0.5%
C=C1C(O)(c2ccccc2)C2CC[N+]1(C)CC2 (stereo not given)	-3.3	0.5%	?	-37.5*	5.4	7.7%
Cn1nc(C2CCCCC2)cc1[C@H]1CN2CC[C@H]1C[C@@H]2CN	·	·	50.1%[176 µM]	·	·	·
